Data reported in PubChem BioAssay AID651640 (Broad Institute, 2012).
Out of some 350,000 compounds screened, about 6,000 (1.7%) were called active. Another 5% or so got no clear call; they are omitted. The entries come from a sample that favours actives as a whole. Values without a mark were called inactive. Rule as the data show it: active = CPE inhibition above about 20% (passing the limit was not always enough); inconclusive = no clear call, values can overlap the other calls; tested in BHK-21 cells.

experiment: inhibitors of DENV2 cytopathic effect, primary screen, cell-based, plate reader, single concentration (AID 651640); settings: DENV2-infected cells, cytopathic effect rescue, at 9.99 µM, stronger effect = higher value;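 also: 0% = median of neutral control wells and 100% = median of positive control wells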

SMILES	CPE inhibition
CCS(=O)(=O)N1[C@H](CO)[C@@H](c2ccccc2)C12CN(C(=O)C1CCC1)C2	-6.37%
COCC#Cc1cnc2c(c1)C(=O)N([C@H](C)CO)C[C@H](C)[C@H](CN(C)C(=O)Cc1cccnc1)O2	-4.96%
COc1ccccc1C(=O)Nc1ccc(Nc2ccccc2)cc1	1.78%
O=C(NCc1ccccc1)[C@H]1CCCN1C(=O)[C@H]1CCCN1C(=O)c1cc(F)cc(F)c1	-4.56%
COc1ccccc1NC(=O)N[C@H]1CC[C@@H](CC(=O)N[C@@H](C)c2ccccc2)O[C@H]1CO	3.47%
C[C@@H]1CN([C@@H](C)CO)S(=O)(=O)c2ccc(Br)cc2O[C@@H]1CN(C)C(=O)CN(C)C	2.66%
COc1cccc(CNC(=O)C[C@H]2CC[C@@H](NC(C)=O)[C@@H](CO)O2)c1	-0.331%
COc1ccc(NC(=O)N(C)C[C@@H]2Oc3ccc(NS(=O)(=O)c4ccc(OC)cc4)cc3CC(=O)N([C@H](C)CO)C[C@H]2C)cc1	11.3%
COC(=O)CN1C(=O)[C@H]2[C@@H](/C=C/c3ccccc3)N3C(=O)CN(Cc4ccccc4)C(=O)[C@@]3(Cc3ccccc3)[C@H]2C1=O	-11.1%
O=C(NCC[C@H]1CC[C@@H](NC(=O)C2CCCCC2)[C@@H](CO)O1)c1ccc(F)cc1	50.9% (active)
O=C(O)c1ccc(N/N=C/c2cn(-c3ccccc3)nc2-c2cccs2)cc1	-1.67%
COCC(=O)N1CCCCN2[C@H](CO)[C@@H](c3ccc(-c4ccc(OC)cc4)cc3)[C@@H]2C1	-7.09%
C[C@@H]1CN([C@H](C)CO)C(=O)c2cccc(NC(=O)c3cnccn3)c2O[C@@H]1CN(C)Cc1ccncc1	5.84%
CCc1ccc(C(=O)CSc2nnc(C)c(=O)[nH]2)cc1	-2.63%
CCC(=O)Nc1ccc2c(c1)OC[C@H](C)N(C(=O)c1ccccc1F)C[C@@H](C)[C@H](OC)CN(C)C2=O	-6.62%
O=C(C[C@H]1C=C[C@@H](NC(=O)Nc2cc(F)ccc2F)[C@H](CO)O1)NCCCN1CCOCC1	-8.14%
Cc1nccn1-c1ccc(NC(=O)[C@H]2O[C@@H](n3ccc(=O)[nH]c3=O)[C@H](O)[C@@H]2O)cc1	1.75%
CC(C)(C)[S@@](=O)N1Cc2cc(C(=O)N3CCOCC3)nc(-c3cccc(-c4ccc(C#N)cc4)c3)c2[C@H]1CCO	-2.86%
CCCC#Cc1ccc([C@@H]2[C@@H](C#N)N(C(=O)C3CC3)[C@H]2CO)cc1	-11.5%
O=C(c1ccncc1)N1CC(=O)N2[C@H](CO)[C@@H](c3ccc(-c4cccnc4)cc3)[C@H]2C1	-6.23%
COc1cccc(S(=O)(=O)N2CCCCN3[C@H](CO)[C@H](c4ccc(C#CC5CC5)cc4)[C@H]3C2)c1	-34.9%
O=C1CCC/C=C/C[C@@H](CC(=O)N(CCO)Cc2ccccc2)C(=O)NC[C@H](c2ccccc2)O1	85.4% (active)

SMILES	CPE inhibition
O=C(CN1CCC(O)(c2cccc(C(F)(F)F)c2)CC1)NCCc1ccccc1	24.3% (active)
C[C@@H]1CN([C@@H](C)CO)S(=O)(=O)c2ccc(C#CCC3CCCC3)cc2O[C@@H]1CN(C)C	-3.23%
CCCCN(C)CCCNC(=O)c1cc(-c2cccs2)nc2ccccc12	41.4% (active)
O=C([C@H]1[C@H](CO)[C@H]2Cn3c(ccc(C4=CCCC4)c3=O)[C@@H]1N2C(=O)c1ccncc1)N1CCCCC1	-10.6%
C[C@H]1CN([C@@H](C)CO)C(=O)c2cccc(NC(=O)Nc3ccccc3)c2O[C@H]1CN(C)S(=O)(=O)c1ccc(Cl)cc1	29.2% (active)
O=C(Cc1ccncc1)N[C@H]1CC[C@H](CCn2cc(-c3ccccc3F)nn2)O[C@@H]1CO	-5%
CN(C)CC(=O)N1CC2(C1)[C@H](c1ccccc1)[C@H](CO)N2C(=O)C1CC1	24.3% (active)
COc1cccc(C#Cc2cnc3c(c2)C(=O)N([C@H](C)CO)C[C@@H](C)[C@@H](CN(C)C(=O)C2CCC2)O3)c1	-2.93%
CCCNC(=O)N1[C@H](C#N)[C@@H](c2ccccc2C2=CCCCC2)[C@@H]1CO	-2.61%
CN1C(=O)c2cc(NC(=O)C3CC3)ccc2OC[C@@H]2O[C@@H](CC(=O)NCC3CCCCC3)CC[C@@H]21	-7.29%
O=C(O)C1C2C=CC(C2)C1C(=O)NCc1ccccc1 (centres undefined)	23.9% (active)
O=C(C[C@H]1CC[C@H]2[C@@H](COC[C@H](O)CN2C(=O)Nc2ccc(Cl)cc2)O1)NCC1CC1	85.5% (active)
CCCN1[C@H](C(=O)N2CCCCC2)[C@@H](CO)[C@@H]2Cn3c(ccc(-c4ccccc4F)c3=O)[C@@H]21	0.279%
COc1ccc(SSc2ccc(OC)cc2C(=O)O)c(C(=O)O)c1	2.7%
C[C@H](CO)N1C[C@H](C)[C@@H](CN(C)C(=O)C2CC2)Oc2ncc(-c3cccc(C#N)c3)cc2C1=O	-9.11%
Cc1cccc(NC(=O)COC(=O)CCc2ccccc2)c1C	0.193%
CC(C)CC#Cc1ccc([C@H]2[C@H]3CN(C(=O)c4cnccn4)CC(=O)N3[C@H]2CO)cc1	6.05%
CCS(=O)(=O)Nc1ccc2c(c1)C(=O)N(C)[C@H]1CC[C@@H](CC(=O)N3CCCCC3)O[C@H]1CO2	-4.09%
CCC(=O)Nc1ccc2c(c1)OC[C@H](C)N(CC1CCOCC1)C[C@@H](C)[C@@H](OC)CN(C)C2=O	-4.88%
O=C(CSc1ncnc2sccc12)N1CCN(C(=O)c2cccs2)CC1	2.68%
CC(=O)N1[C@H](CN(CC2CCC2)C(=O)CN(C)C)[C@@H](c2ccccc2)[C@@H]1CO	-6.71%
COCCn1c(SCC(=O)Nc2ccccc2F)nc2c(c1=O)SCC2	69.8% (active)

SMILES	CPE inhibition
CCCN1C[C@@H](C)[C@@H](OC)CN(C)C(=O)c2ccc(NS(C)(=O)=O)cc2OC[C@@H]1C	-1.47%
C[C@H](CO)N1C[C@H](C)[C@@H](CN(C)S(=O)(=O)c2ccccc2)Oc2ccc(NC(=O)Nc3ccc(F)cc3)cc2CC1=O	13.5%
CCc1nc2c(OCCc3cccc(OC)c3)cccn2c1N(C)C(=O)c1ccc(C)cc1	35.1% (active)
Cc1ccc(S(=O)(=O)NCC[C@H]2CC[C@@H](NS(=O)(=O)c3ccccc3Cl)[C@H](CO)O2)cc1	-7.15%
CCCc1cn(CC[C@@H]2CC[C@@H](NS(=O)(=O)c3ccccc3Cl)[C@@H](CO)O2)nn1	-1.78%
CC(C)NC(=O)N(C)C[C@H]1Oc2ccc(N(C)C)cc2C(=O)N([C@@H](C)CO)C[C@H]1C	-2.75%
CC(C)CC#Cc1cnc2c(c1)C(=O)N([C@@H](C)CO)C[C@H](C)[C@@H](CN(C)C(=O)c1ccc(F)cc1)O2	-4.54%
Cc1ccc(S(=O)(=O)N(C)C[C@@H]2Oc3ccc(NC(=O)c4ccncc4)cc3CC(=O)N([C@H](C)CO)C[C@H]2C)cc1	20.7% (active)
C[C@@H]1CN([C@@H](C)CO)C(=O)c2cc(NC(=O)Nc3ccc(C(F)(F)F)cc3)ccc2O[C@@H](C)CCCCO[C@H]1CN(C)C(=O)c1ccccc1	25.6% (active)
CN1c2ccc(-c3ccc(F)cc3)cc2[C@@H]2[C@@H](CCN2S(=O)(=O)c2ccc(F)cc2)[C@@H]1CO	-22.1%
CCCC(=O)N1CCC2(CC1)CN(C(=O)C1CCCCC1)[C@@H](CO)c1[nH]c3cc(OC)ccc3c12	0.105%
O=C1CC2(CCCCC2)Oc2ccc(OCC(=O)N3CCOCC3)cc21	2.58%
N#C[C@@H]1[C@@H](c2ccc(-c3ccccc3F)cc2)[C@@H](CO)N1C(=O)c1ccccn1	-0.879%
C[C@@H]1CN([C@@H](C)CO)C(=O)Cc2cc(NC(=O)CCN3CCOCC3)ccc2O[C@@H]1CN(C)CC1CC1	-11.7%
CC(C)(C)[S@@](=O)N1Cc2cc(C(=O)N3CCCCC3)nc(-c3cccc(-c4cccc(C#N)c4)c3)c2[C@H]1CCO	-1%
O=C(COc1ccc2c3c(c(=O)oc2c1)CCCC3)NCC(O)c1ccccc1 (centres undefined)	3.96%
COCC#Cc1ccc([C@H]2[C@H](CO)N3CCCCN(Cc4ccncc4)C[C@@H]23)cc1	3.44%
CCC(CO)Oc1cc(NC(=O)c2cccc(F)c2)c2ncn(C(C)C)c2c1 (centres undefined)	-10.5%
CN(C)CC(=O)N[C@@H]1CC[C@@H](CCn2cc(C3CC3)nn2)O[C@H]1CO	13.8%
CC(Oc1ccc(Br)cc1)C(=O)NCC(c1ccco1)N1CCCCC1 (centres undefined)	-0.377%
